Results taken from the supplement of paper PMC6555819.

Assays:
Assay in all cases: PBM binding z-score (relative to random genomic background probes); higher = stronger binding; sequences stand for … in GC…GCGATTGACAGCGTAGAATGAAGG
[1] = test system: FXR:RXRa (NR concentration 270 nM, RXRa partner concentration 90 nM)
In short: (§1)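 Random background probes are the reference for binding z-scores. These scores derive from regression-normalized fluorescence on custom Agilent 4×180K protein-binding microarrays incubated 1 h with ligand-free nuclear receptor dimers. Binding was detected with antibodies against each partner (one per run).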

[2] = test system: LXRa:RXRa (NR concentration 270 nM, RXRa partner concentration 90 nM)
In short: as §1

[3] = test system: LXRa homodimer (NR concentration 270 nM)
In short: as §1

[4] = test system: LXRb:RXRa (NR concentration 270 nM, RXRa partner concentration 90 nM)
In short: as §1

[5] = test system: LXRb homodimer (NR concentration 270 nM)
In short: as §1

[6] = test system: PPARa:RXRa (NR concentration 270 nM, RXRa partner concentration 90 nM)
In short: as §1

[7] = test system: PPARg:RXRa (NR concentration 180 nM, RXRa partner concentration 90 nM)
In short: as §1

[8] = test system: PPARg:RXRa 270nM:90nM, anti-RXR (NR concentration 270 nM, RXRa partner concentration 90 nM)
In short: as §1

[9] = test system: PPARg:RXRa 30nM:10nM, anti-RXR (NR concentration 30 nM, RXRa partner concentration 10 nM)
In short: as §1

[10] = test system: PPARg:RXRa 90nM:30nM, anti-RXR (NR concentration 90 nM, RXRa partner concentration 30 nM)
In short: as §1

[11] = test system: PPARg:RXRa DBDmut IVT, anti-RXR (DBD mutation: RXRa K156A/R161A, NR concentration 270 nM, RXRa partner concentration 90 nM)
In short: as §1

[12] = test system: PPARg:RXRa IVT, anti-PPARg (NR concentration 270 nM, RXRa partner concentration 90 nM)
In short: as §1

[13] = test system: PPARg DBDmut:RXRa IVT, anti-PPARg (DBD mutation: PPARg1 K132A/R137A, NR concentration 270 nM, RXRa partner concentration 90 nM)
In short: as §1

[14] = test system: PPARg DBDmut IVT, anti-PPARg (DBD mutation: PPARg1 K132A/R137A, NR concentration 270 nM)
In short: as §1

[15] = test system: PPARg homodimer (NR concentration 180 nM)
In short: as §1

[16] = test system: PXR:RXRa (NR concentration 270 nM, RXRa partner concentration 90 nM)
In short: as §1

[17] = test system: PXR homodimer (NR concentration 270 nM)
In short: as §1

[18] = test system: RARa:RXR (NR concentration 270 nM, RXRa partner concentration 90 nM)
In short: as §1

[19] = test system: RARa homodimer (NR concentration 270 nM)
In short: as §1

[20] = test system: RARb:RXRa (NR concentration 270 nM, RXRa partner concentration 90 nM)
In short: as §1

Row | Sequence | PBM binding z-score [1] | PBM binding z-score [2] | PBM binding z-score [3] | PBM binding z-score [4] | PBM binding z-score [5] | PBM binding z-score [6] | PBM binding z-score [7] | PBM binding z-score [8] | PBM binding z-score [9] | PBM binding z-score [10] | PBM binding z-score [11] | PBM binding z-score [12] | PBM binding z-score [13] | PBM binding z-score [14] | PBM binding z-score [15] | PBM binding z-score [16] | PBM binding z-score [17] | PBM binding z-score [18] | PBM binding z-score [19] | PBM binding z-score [20]
1 | ATCGAAAGGTCGAGATGAGTATAGAGAAAGGGAA | 3.74 | 3.2 | 0.146 | 2.54 | 0.748 | 4.2 | 2.56 | 2.97 | 0.989 | 2 | -0.278 | 1.33 | 1.47 | 1.2 | 1.05 | 2.02 | 0.117 | 2.52 | 0.436 | 3.66
2 | CTCCCAAGGTGAACAAGGTCGTTGATTACTATTC | 1.08 | 1.47 | 0.177 | 1.84 | -0.42 | 2.36 | 0.575 | 1.07 | 0.0592 | 0.823 | 1.99 | 2.07 | -0.441 | -0.154 | 0.903 | 2.42 | 1.92 | 2.14 | -0.0783 | 2.03
3 | CGTCCAAAGTCAGAGAGGTCAGTGAATGCCGAGT | 1.93 | 2.04 | 1.25 | 1.98 | 0.362 | 2.51 | 0.249 | 0.942 | -0.0025 | 0.475 | 0.254 | 0.644 | -0.212 | -0.647 | 1.79 | 3.05 | 1.35 | 2.85 | 0.862 | 3.27
4 | AGTCAAAGTTCAGTACGAGGTAACGTAAAGCACG | 3.32 | 3.34 | 1.28 | 1.83 | 0.584 | 2.76 | 3.76 | 4.15 | 1.8 | 2.93 | -0.11 | 1.83 | 0.68 | 0.981 | 1.69 | 3.02 | 1.72 | 2.35 | 1.06 | 4.11
5 | TAGCCTAGGTCATTCAGCGGCCAGTATAGAAAGC | 5.03 | 3.68 | 1.04 | 2.68 | 0.455 | 3.72 | 2.09 | 2.21 | 0.564 | 1.12 | 1.69 | 2.65 | 0.127 | -0.00854 | 2.11 | 1.94 | -0.494 | 3.02 | -0.474 | 3.92
6 | GCTTACGGGTCAAAGGTTCTAGCATGAATAGAAT | 6.11 | 4.09 | -0.0816 | 4.09 | -0.186 | 5.91 | 8.84 | 7.78 | 7.78 | 8.24 | 5.13 | 5.05 | 0.842 | 0.712 | 1.45 | 4 | 0.0267 | 5.93 | 0.382 | 3.82
7 | CCTACTGGGCCATCAGGTCATTTATATCAACGTT | 1.48 | 1.03 | 1.99 | 1.81 | 0.176 | 2.79 | 2.76 | 3.29 | 1.06 | 2.57 | 3.78 | 5.03 | 0.0191 | 0.266 | 1.09 | 1.59 | 0.478 | 2.06 | 0.492 | 1.75
8 | AGTCAAAGTTCAGGACAAGGTAACGTAAAGCACG | 4.6 | 3.97 | 1.69 | 2.19 | 0.548 | 3.47 | 4.97 | 4.95 | 2.16 | 4.11 | -0.163 | 2.21 | 1.02 | 0.792 | 2.91 | 3.12 | 1.58 | 3.09 | 1.2 | 4.38
9 | AGAACGAGGACACGCTGAGTTGATAGCAGAGTAG | 0.477 | -0.638 | -0.296 | -0.945 | -0.622 | -0.44 | 0.748 | -0.466 | 0.251 | -0.327 | 1.51 | 1.16 | -0.315 | 0.431 | 0.209 | -0.361 | 0.196 | -0.397 | -0.0719 | 1.4
10 | ATTATTAGTTGACTTAGGGCAACCGATACGACGC | 0.735 | 0.64 | 1.16 | 0.949 | 1.32 | 0.727 | 1.09 | 0.586 | 0.719 | 0.975 | 0.113 | 0.899 | 2.01 | 2.21 | 2.16 | 1.14 | 1.53 | 0.95 | 2.43 | 1.12
11 | TCTTGCAGATCAACAGGAGGTTAAGAAAGATCGA | -0.0407 | 0.769 | 0.0202 | 0.679 | -0.645 | 1.11 | -0.141 | 0.718 | 1.89 | 1.63 | 0.996 | 0.188 | 0.472 | 0.407 | -0.378 | 0.713 | -0.172 | 0.812 | -0.193 | 0.489
12 | TAGCCTAGGTGATTCAGGGGCCAGTATAGAAAGC | -0.423 | -0.634 | -0.348 | -0.094 | -0.239 | 0.0128 | 0.0919 | -0.199 | -0.433 | 0.0704 | 0.201 | 0.666 | -0.281 | 0.314 | -0.16 | -0.295 | -0.446 | 0.184 | -0.571 | 0.516
13 | ACTAGTTGGTCAGGTGAGGTCACACACAATTCGG | 3.87 | 3.4 | 2.65 | 3.35 | 0.501 | 3.83 | 2.36 | 2.68 | 0.906 | 1.88 | 1.77 | 3.37 | 0.914 | 0.637 | 3.1 | 5.46 | 2.28 | 4.89 | 2 | 3.44
14 | CCTCGGAGGACAGAAGGTTAGAGCTGTCCGCTTT | 0.0561 | 0.0136 | -0.236 | -0.312 | -1.14 | -0.123 | -0.506 | -0.434 | -0.944 | -0.855 | -0.501 | -0.792 | -1.88 | -2.87 | -0.233 | -0.354 | -0.764 | 0.0468 | -1.07 | 1.12
